According to the supplement of paper PMC10849652:
Of roughly 7,900 targets only a part is listed; those with a hit were picked by preference. About 0.6% of all pairs of compound and target were hits. Values without a mark were called inactive.

What was measured:
Test in all cases: log2 fold change, soluble protein after heating vs DMSO (PISA); higher = thermal stabilisation; K562 cells, 10 uM, 30 min; active = over 0.2 and 3.5 SD of the protein, either way, in both replicates (recomputed)
[1] = compound: CC1=C(C=C(C=C1)NC(=O)C2=CC(=CC=C2)C(C)(C)C#N)NC3=CC4=C(C=C3)N=CN(C4=O)C
How it was run: (§1)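 K562 cells (2×10^6 cells/mL) were treated with 10 μM compound for 30 min, and aliquots were heated for 3 min over 48°C-58°C. Pooled aliquots were extracted in PBS with 0.5% NP-40 at 4°C, and the supernatant after 21,000xg for 90 min was measured by TMTpro 16plex LC-MS/MS with channel sums equalised. Reported thermal stability, relative to control samples and from duplicates, is a log2 fold change.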

[2] = compound: CC1=C(C=C(C=C1)NC(=O)C2=CC(=CC=C2)N(C)C)NC(=O)C3=CC=C(C=C3)O
How it was run: as §1

[3] = compound: CC1=CC=C(C=C1)SC2=C3C=C(SC3=CN=C2)C(=O)N
How it was run: as §1

[4] = compound: CC1=NC(=CC=C1)C2=C(N=C(N2)C(C)(C)C)C3=CC4=NC=CN=C4C=C3
How it was run: as §1

Nexturastat A = compound: CCCCN(Cc1ccc(C(=O)NO)cc1)C(=O)Nc1ccccc1 [Nexturastat A]
How it was run: as §1

vemurafenib = compound: CCCS(=O)(=O)Nc1ccc(F)c(C(=O)c2c[nH]c3ncc(-c4ccc(Cl)cc4)cc23)c1F [vemurafenib]
How it was run: as §1

[5] = compound: CCCS(=O)(=O)Nc1ccc(F)c(C(=O)c2c[nH]c3ncc(Cl)cc23)c1F
How it was run: as §1

[6] = compound: CCCc1cc(C)[nH]c(=O)c1CNC(=O)c1cc(-c2ccnc(N3CCN(C)CC3)c2)cc2c1cnn2C(C)C
How it was run: as §1

givinostat = compound: CCN(CC)Cc1ccc2cc(COC(=O)Nc3ccc(C(=O)NO)cc3)ccc2c1 [givinostat]
How it was run: as §1

barasertib = compound: CCN(CCCOc1ccc2c(Nc3cc(CC(=O)Nc4cccc(F)c4)[nH]n3)ncnc2c1)CCOP(=O)(O)O [barasertib]
How it was run: as §1

Chain of UniProt P10619 (P10619 whole entry, looked up): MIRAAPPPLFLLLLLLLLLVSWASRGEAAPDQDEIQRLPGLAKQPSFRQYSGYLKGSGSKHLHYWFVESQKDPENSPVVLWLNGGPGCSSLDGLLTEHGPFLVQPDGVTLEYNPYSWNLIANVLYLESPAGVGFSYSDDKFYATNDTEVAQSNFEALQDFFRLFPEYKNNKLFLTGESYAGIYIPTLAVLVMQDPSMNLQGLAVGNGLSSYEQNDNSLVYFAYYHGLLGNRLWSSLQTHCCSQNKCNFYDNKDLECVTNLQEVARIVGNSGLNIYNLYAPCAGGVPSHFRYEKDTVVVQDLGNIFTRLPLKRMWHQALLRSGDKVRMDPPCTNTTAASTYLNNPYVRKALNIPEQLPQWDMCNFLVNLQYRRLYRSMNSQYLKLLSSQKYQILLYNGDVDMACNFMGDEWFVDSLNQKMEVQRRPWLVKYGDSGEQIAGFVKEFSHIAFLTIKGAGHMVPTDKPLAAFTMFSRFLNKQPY
Chain of UniProt Q9NYP7 (Q9NYP7 whole entry, looked up): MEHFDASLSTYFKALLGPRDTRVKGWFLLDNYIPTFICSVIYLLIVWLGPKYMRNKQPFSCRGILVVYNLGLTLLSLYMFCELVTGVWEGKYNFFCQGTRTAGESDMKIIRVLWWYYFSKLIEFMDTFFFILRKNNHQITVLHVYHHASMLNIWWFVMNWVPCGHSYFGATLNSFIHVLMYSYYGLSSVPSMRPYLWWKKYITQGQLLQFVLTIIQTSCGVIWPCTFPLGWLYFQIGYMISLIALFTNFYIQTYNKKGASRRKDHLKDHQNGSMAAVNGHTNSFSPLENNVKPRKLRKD
Chain of UniProt Q92556 (Q92556 whole entry, looked up): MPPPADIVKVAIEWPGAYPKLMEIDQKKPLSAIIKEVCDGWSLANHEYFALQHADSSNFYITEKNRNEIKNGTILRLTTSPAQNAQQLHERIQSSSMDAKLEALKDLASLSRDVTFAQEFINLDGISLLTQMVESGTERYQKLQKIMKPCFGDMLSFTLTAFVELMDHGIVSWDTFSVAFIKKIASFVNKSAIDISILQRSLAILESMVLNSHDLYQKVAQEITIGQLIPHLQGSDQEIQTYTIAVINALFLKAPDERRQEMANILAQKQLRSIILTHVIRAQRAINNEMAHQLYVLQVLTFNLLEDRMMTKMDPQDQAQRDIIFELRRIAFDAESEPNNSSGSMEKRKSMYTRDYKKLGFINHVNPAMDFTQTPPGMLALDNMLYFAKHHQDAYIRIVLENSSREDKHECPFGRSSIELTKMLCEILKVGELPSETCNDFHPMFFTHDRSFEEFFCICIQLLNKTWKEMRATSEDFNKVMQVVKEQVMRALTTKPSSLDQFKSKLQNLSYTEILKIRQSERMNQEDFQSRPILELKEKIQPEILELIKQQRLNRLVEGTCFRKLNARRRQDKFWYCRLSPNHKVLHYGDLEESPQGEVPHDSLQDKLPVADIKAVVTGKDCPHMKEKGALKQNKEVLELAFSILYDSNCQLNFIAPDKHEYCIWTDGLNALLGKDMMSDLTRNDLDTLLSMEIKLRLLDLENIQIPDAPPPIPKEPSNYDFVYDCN
Chain of UniProt Q96E09 (Q96E09 whole entry, looked up): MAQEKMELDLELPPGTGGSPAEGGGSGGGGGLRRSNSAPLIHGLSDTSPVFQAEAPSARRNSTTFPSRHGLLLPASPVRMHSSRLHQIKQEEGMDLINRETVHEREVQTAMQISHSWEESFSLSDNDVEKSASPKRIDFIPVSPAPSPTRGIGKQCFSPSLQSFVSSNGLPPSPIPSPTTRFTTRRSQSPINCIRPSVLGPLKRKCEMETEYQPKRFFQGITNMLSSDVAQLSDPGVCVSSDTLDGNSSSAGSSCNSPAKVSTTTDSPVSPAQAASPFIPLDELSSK
Chain of UniProt P39880 (P39880 whole entry, looked up): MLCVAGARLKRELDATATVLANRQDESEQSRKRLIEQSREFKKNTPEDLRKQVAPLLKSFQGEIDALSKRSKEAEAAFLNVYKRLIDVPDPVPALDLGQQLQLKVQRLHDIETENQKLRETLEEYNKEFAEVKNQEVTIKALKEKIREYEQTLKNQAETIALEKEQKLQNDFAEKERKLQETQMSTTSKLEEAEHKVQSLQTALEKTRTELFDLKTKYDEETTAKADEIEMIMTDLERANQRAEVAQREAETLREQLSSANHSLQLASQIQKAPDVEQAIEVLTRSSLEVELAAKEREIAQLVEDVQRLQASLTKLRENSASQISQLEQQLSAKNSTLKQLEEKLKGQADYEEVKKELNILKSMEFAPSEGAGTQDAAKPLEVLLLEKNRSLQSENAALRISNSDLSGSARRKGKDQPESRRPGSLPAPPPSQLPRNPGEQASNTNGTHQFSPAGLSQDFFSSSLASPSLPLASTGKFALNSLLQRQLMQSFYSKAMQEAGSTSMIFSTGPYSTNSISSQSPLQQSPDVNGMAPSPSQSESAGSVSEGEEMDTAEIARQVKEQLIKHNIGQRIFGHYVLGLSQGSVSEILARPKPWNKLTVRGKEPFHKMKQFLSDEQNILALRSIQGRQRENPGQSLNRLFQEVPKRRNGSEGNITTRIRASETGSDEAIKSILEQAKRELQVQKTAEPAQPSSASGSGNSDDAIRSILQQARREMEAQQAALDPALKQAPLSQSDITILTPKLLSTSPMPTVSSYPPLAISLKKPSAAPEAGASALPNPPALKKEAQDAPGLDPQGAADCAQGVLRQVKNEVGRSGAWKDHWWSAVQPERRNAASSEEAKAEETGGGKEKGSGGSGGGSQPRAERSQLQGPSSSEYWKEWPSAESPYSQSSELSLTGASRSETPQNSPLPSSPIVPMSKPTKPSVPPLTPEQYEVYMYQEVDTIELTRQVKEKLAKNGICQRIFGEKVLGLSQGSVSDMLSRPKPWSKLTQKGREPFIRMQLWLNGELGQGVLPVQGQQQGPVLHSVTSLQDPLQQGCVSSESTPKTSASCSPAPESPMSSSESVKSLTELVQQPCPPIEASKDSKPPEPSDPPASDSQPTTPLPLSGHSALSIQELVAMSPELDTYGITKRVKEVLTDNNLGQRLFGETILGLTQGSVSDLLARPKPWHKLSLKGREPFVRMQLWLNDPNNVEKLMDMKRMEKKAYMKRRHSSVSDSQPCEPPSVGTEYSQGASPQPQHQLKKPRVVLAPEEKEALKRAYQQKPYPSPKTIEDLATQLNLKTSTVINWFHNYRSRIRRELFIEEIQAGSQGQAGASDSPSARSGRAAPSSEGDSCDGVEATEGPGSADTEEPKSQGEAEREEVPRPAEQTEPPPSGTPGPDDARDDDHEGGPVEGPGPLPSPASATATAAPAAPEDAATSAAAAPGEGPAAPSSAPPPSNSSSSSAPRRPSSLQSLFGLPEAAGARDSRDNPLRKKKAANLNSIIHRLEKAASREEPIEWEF
Chain of UniProt O60911 (O60911 whole entry, looked up): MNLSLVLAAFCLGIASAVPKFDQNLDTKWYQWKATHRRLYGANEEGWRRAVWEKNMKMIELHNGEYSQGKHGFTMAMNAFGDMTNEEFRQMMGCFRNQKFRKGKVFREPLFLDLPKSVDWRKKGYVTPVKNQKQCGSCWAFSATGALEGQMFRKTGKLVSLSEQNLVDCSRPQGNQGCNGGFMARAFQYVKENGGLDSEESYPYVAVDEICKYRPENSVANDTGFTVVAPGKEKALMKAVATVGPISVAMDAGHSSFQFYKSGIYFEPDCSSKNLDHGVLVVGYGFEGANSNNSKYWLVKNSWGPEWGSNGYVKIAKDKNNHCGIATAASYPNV
Chain of UniProt Q7L014 (Q7L014 whole entry, looked up): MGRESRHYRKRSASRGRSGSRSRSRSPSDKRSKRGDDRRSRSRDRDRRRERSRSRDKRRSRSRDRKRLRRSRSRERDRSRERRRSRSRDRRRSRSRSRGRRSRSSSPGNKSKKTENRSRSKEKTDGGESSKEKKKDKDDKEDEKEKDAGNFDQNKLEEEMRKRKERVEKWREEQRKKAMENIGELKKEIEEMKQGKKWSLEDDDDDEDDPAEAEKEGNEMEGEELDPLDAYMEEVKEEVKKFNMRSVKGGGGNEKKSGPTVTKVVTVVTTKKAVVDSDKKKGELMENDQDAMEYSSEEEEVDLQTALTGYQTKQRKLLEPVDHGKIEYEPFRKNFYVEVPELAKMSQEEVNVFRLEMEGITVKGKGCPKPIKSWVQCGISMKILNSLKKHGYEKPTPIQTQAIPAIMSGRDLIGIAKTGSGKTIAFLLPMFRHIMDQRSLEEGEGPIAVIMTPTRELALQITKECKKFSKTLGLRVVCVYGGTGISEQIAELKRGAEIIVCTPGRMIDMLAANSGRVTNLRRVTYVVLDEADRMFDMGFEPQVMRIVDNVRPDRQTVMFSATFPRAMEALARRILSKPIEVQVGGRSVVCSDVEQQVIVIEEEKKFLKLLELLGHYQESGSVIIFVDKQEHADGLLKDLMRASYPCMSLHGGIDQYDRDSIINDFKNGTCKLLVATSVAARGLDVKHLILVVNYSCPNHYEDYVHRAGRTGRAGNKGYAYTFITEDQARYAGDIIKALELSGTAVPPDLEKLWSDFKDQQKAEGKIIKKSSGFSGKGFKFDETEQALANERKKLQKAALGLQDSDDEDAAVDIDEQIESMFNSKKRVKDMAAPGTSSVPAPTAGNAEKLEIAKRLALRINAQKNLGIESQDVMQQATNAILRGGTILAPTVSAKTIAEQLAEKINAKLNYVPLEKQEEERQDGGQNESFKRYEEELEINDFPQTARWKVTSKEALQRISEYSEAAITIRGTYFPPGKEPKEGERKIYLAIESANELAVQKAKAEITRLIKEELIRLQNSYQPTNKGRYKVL
Chain of UniProt Q9NWS6 (Q9NWS6 whole entry, looked up): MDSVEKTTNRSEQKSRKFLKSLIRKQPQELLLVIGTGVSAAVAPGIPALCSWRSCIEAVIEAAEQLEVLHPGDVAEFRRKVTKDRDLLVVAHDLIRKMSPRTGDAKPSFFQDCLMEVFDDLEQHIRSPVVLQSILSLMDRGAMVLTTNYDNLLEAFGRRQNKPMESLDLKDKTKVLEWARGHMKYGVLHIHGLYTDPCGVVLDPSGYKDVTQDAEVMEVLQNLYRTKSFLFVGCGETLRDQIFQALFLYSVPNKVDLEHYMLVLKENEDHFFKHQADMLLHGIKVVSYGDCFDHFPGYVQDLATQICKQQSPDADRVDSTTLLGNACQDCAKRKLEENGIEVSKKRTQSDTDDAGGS

Row | Target | log2 fold change [1] | log2 fold change [2] | log2 fold change [3] | log2 fold change [4] | log2 fold change (Nexturastat A) | log2 fold change (vemurafenib) | log2 fold change [5] | log2 fold change [6] | log2 fold change (givinostat) | log2 fold change (barasertib)
1 | DHCR24 (UniProt Q15392) | 0.248 | 0.01 | -0.003 | -0.043 | 0.004 | -0.114 | -0.012 | 0.434 | 1.21 (active) | 0.088
2 | ELMO1 (UniProt Q92556) | -0.075 | -0.005 | – | -0.074 | -0.101 | -0.172 | – | 0.218 | -0.043 | -0.105
3 | ELF1 (UniProt P32519) | 0.056 | -0.05 | 0 | 0.033 | -0.051 | – | 0.091 | – | 0.152 | –
4 | DHX40 (UniProt Q8IX18) | 0.105 | -0.047 | 0.02 | -0.027 | 0.12 | 0 | 0.043 | 0.025 | 0.087 | -0.002
5 | EXOC6 (UniProt Q8TAG9) | -0.054 | -0.028 | 0.104 | 0.032 | 0.133 | 0.104 | 0.022 | 0.009 | 0.075 | -0.018
6 | DYNC1I2 isoform 5 (UniProt Q13409) | -0.008 | -0.03 | -0.006 | 0.028 | 0.043 | -0.009 | 0.005 | -0.007 | -0.005 | -0.013
7 | CTSA (UniProt P10619) | -0.033 | 0.011 | -0.02 | 0.003 | -0.016 | -0.013 | -0.039 | -0.047 | 0.117 | 0
8 | DDX27 (UniProt Q96GQ7) | -0.026 | -0.057 | – | -0.293 | 0.249 | -0.25 | – | -0.142 | 0.081 | –
9 | CTSZ (UniProt Q9UBR2) | -0.009 | -0.004 | 0.025 | 0.002 | -0.009 | -0.026 | -0.045 | -0.017 | 0.152 | 0.027
10 | CTSV (UniProt O60911) | 0 | 0.019 | 0 | -0.017 | -0.043 | -0.021 | -0.006 | -0.062 | 0.194 | 0.032
11 | FAM118A (UniProt Q9NWS6) | 0.057 | 0.086 | 0.101 | -0.163 | -0.031 | 0.182 | 0.114 | -0.016 | – | 0.112
12 | CTNNB1 (UniProt P35222) | -0.118 | -0.018 | 0.09 | -0.028 | 0.172 | -0.22 | -0.002 | -0.134 | 0.129 | 0.04
13 | DFFB (UniProt O76075) | -0.023 | -0.013 | 0.013 | 0.019 | -0.04 | 0.055 | 0 | -0.109 | -0.059 | 0.034
14 | DNM2 isoform 4 (UniProt P50570) | 0.062 | -0.001 | – | 0.23 | 0.089 | – | – | -0.032 | 0.159 | 0.013
15 | CWF19L2 (UniProt Q2TBE0) | -0.048 | 0.046 | 0.166 | -0.038 | – | – | -0.057 | – | 0.035 | –
16 | DAG1 (UniProt Q14118) | -0.053 | -0.019 | -0.013 | 0.001 | -0.005 | 0.005 | -0.06 | -0.028 | 0.019 | 0.011
17 | FAM122A (UniProt Q96E09) | -0.01 | -0.005 | 0.045 | -0.006 | 0.107 | -0.017 | 0.095 | 0.026 | 0.064 | -0.016
18 | DCTPP1 (UniProt Q9H773) | 0.003 | -0.078 | 0.009 | 0.008 | 0.067 | 0.126 | -0.043 | -0.009 | -0.019 | 0.059
19 | EIF4G3 isoform 3 (UniProt O43432) | -0.024 | 0.01 | 0 | -0.015 | – | 0.047 | 0.002 | 0.067 | 0.08 | 0.059
20 | CUX1 isoform 3 (UniProt P39880) | -0.039 | 0.016 | 0 | -0.001 | -0.013 | 0.043 | 0.025 | 0.065 | 0.002 | 0.013
21 | EEA1 (UniProt Q15075) | -0.027 | 0.009 | 0.009 | 0.011 | -0.035 | -0.024 | 0.003 | -0.036 | -0.01 | 0.009
22 | DAXX (UniProt Q9UER7) | 0.019 | -0.02 | 0.031 | -0.165 | – | -0.058 | 0.031 | – | 0.352 | -0.025
23 | CYB561A3 isoform 2 (UniProt Q8NBI2) | 0.051 | 0.025 | -0.074 | 0.02 | – | – | 0.059 | -0.086 | 0.033 | -0.057
24 | ELOVL5 isoform 2 (UniProt Q9NYP7) | 0.079 | 0.02 | 0.002 | – | -0.05 | 0.065 | 0.03 | -0.241 | -0.008 | 0.035
25 | CYBA (UniProt P13498) | -0.017 | 0.025 | 0.041 | -0.02 | -0.033 | 0 | 0.008 | -0.028 | 0.007 | -0.033
26 | EIF4A1 (UniProt P60842) | 0.106 | -0.017 | 0.061 | 0.049 | -0.115 | 0.055 | 0.089 | 0.151 | 0.06 | 0.026
27 | DYNC1LI2 (UniProt O43237) | 0.013 | -0.093 | -0.049 | -0.193 | 0.646 (active) | 0.001 | -0.027 | 0.076 | 0.017 | 0.05
28 | EGR1 (UniProt P18146) | -0.128 | -0.024 | -0.404 | – | 0.53 | 0.305 | -0.13 | -0.027 | -0.06 | -0.048
29 | DDX46 (UniProt Q7L014) | 0.123 | -0.117 | 0 | 0.069 | -0.069 | 0.099 | 0.136 | 0.001 | 0.171 | 0.13
